Hits are enriched below; roughly 3.7% of the tested compounds scored in any of these assays.
BoNT F protease – inhibitors of Botulinum neurotoxin F light chain protease | Multiplex microsphere protease cleavage assay, flow cytometry | 360,000 tested, 0.22% active | inhibition, % at 10 µM | AID 588497; in the data active = inhibition above about 35%, passing the limit was not always enough; inconclusive = no clear call, values can overlap the other calls; also: plate controls were buffer without enzyme for full effect and enzyme alone for no effect
Autofluor counter – compound fluorescence in toxin protease inhibitor counterscreen; compound autofluorescence counterscreen, microsphere flow cytometry; active compounds read high; fluorescence intensity (concentration not given with the values); 360,000 tested, 3.1% active; AID 624483; in the data active = fluorescence intensity above about 16000; inconclusive = no clear call, values can overlap the other calls
Anthrax LF prot – blocks Bacillus anthracis lethal factor protease. P15917. multiplex microsphere protease cleavage assay, LF. inhibition, % at 10 µM. 360,000 tested, 0.12% active; also: plate controls were buffer without enzyme for full effect and enzyme alone for no effect
BoNT-A LC inh2 – BoNT A light chain protease inhibition. multiplex microsphere protease substrate cleavage, flow cytometry. inhibition, % at 10 µM. 360,000 tested, 0.17% active; also: plate controls were buffer without enzyme for full effect and enzyme alone for no effect
MazF activator – activators of E. coli MazEF toxin-antitoxin RNase. activation, % at 20 µM. P0AE70. FAM/BHQ RNA-DNA oligo cleavage fluorescence, 5 h. 350,000 tested, 0.32% active; in the data active = activation above about 50%
Target sequence (P0AE70 whole entry, looked up): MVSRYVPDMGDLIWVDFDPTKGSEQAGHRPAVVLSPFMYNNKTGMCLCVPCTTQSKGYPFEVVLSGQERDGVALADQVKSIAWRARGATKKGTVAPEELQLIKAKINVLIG
* marks the source's active call; other numbers are inactive results; ? = inconclusive; . = no result shown. Rule as the data show it, unless noted: active = inhibition above about 30%; inconclusive = no clear call, values can overlap the other calls; inactive = below that.

SMILES | BoNT F protease | Autofluor counter | Anthrax LF prot | BoNT-A LC inh2 | MazF activator
Nc1ccccc1C#Cc1ccccc1 | 0.3 | 3624 | -3.5 | 0.6 | 7.9
C[C@H](CO)N1C[C@H](C)[C@H](CN(C)C(=O)c2ccccc2F)Oc2ncc(Br)cc2C1=O | 0.3 | 3442 | -1.7 | -0.3 | 2.0
O=C(CCCN1C(=O)c2ccccc2C1=O)Nc1ccc(S(=O)(=O)N2CCOCC2)cc1 | -6.6 | 24200* | -5.1 | ? | 5.3
COc1ccccc1CNC(=O)c1ccccc1N | 6.7 | 11136 | -0.1 | -1.4 | -0.9
COc1ccc(N2CCN(C(=O)c3ccc(CS(=O)(=O)c4ccc(OC)cc4)o3)CC2)cc1 | -0.6 | 5212 | -3.1 | 0.2 | 7.9
O=C(COC(=O)C1(c2ccc(F)cc2)CCCC1)NC1CC1 | -2.9 | 17844* | 1.2 | -3.2 | -1.1
CCCS(=O)(=O)NC(=O)C1(C)CCCN(C(=O)c2cc(F)cc(F)c2)C1 (stereo not drawn) | -1.5 | 3982 | -3.8 | -0.2 | .
Cc1ccsc1C1Nc2ccc3ncccc3c2C2=C1C(=O)CC(C)(C)C2 (stereo not drawn) | -0.9 | 16347* | 0.3 | ? | -1.1
COC(=O)c1ccc(NC(=S)N2CCN(Cc3ccccc3)CC2)cc1 | -0.8 | 6365 | -1.9 | -0.3 | -8.2
COc1ccc(Cl)cc1N(CC(=O)Nc1ccccc1SC)S(C)(=O)=O | -0.3 | 19767* | 1.5 | ? | -1.2
O=C(c1nsc(Cl)c1Cl)N1CCCCC1 | -0.2 | 20635* | -0.6 | 0.3 | 6.3
CCOC(=O)c1ccccc1NC(=O)c1cc2sccc2n1C | 1.7 | 22752* | -1.1 | 1.5 | 2.1
CCNC(=S)NCCN1CCCCC1 | -0.5 | 3070 | 2.1 | -0.3 | 123.0*
Cn1ccnc1SCc1ccc([N+](=O)[O-])cc1 | 6.7 | 19757* | 1.6 | ? | -9.0
Cc1ccc(C(=O)c2oc3nc(C)cc(C)c3c2N)cc1 | -9.4 | 5983 | -2.4 | -1.1 | 6.7
O=C(NCCCN1CCCC1=O)c1nnc(Cc2c(F)cccc2Cl)o1 | -0.9 | 22538* | -0.4 | ? | -2.5
COC(=O)c1ccc(/C=N/N2CCN(Cc3ccccc3)CC2)cc1 | -10.7 | 2784 | -5.1 | -0.8 | -6.5
O=C(c1ccccc1)c1cnc(Nc2ccccc2Cl)s1 | -2.8 | 21405* | -5.4 | 3.9 | 1.1
COc1ccccc1N1CCN(C(c2cc3cc(C)ccc3[nH]c2=O)c2nnnn2C2CCCC2)CC1 (stereo not drawn) | 2.7 | 21854* | 0.4 | 1.9 | -2.7
NC1=NC2(CCCCC2)N(c2ccc(F)cc2)C(N)=N1 | 11.3 | 3563 | -1.7 | -0.3 | 6.7
CCOC(=O)C1=CCC(c2ccc(CC)cc2)N(S(=O)(=O)c2ccc(C)cc2)C1 (stereo not drawn) | 1.5 | 5574 | 4.4 | -0.1 | .
CCN(CC)c1ccc2cc(-c3nc(-c4cc5ccccc5oc4=O)cs3)c(=O)oc2c1 | 22.8 | 7684 | 46.6* | 87.2* | -118.5
COc1ccccc1CNC(=O)CN(C)CC(=O)Nc1ccc(F)c(F)c1F | . | . | . | . | 3.8
O=C(CSc1nnc(-c2ccncc2)n1Cc1ccco1)Nc1cccc(O)c1 | -4.6 | 5162 | 1.1 | -0.4 | 1.4
COc1ccc(Cl)cc1Nc1nc(Cl)nc(NCCO)n1 | 3.7 | 3631 | 3.0 | 0.2 | 5.9
SMILES | BoNT F protease | Autofluor counter | Anthrax LF prot | BoNT-A LC inh2 | MazF activator
Cc1ccc2[nH]c3c(c2c1)CN(C(=O)CN1CC(C)OC(C)C1)CC3 (stereo not drawn) | ? | 17955* | -1.2 | -22.7 | 43.2
O=C(O)c1ccccc1C(=O)N1CCN(Cc2ccc3c(c2)OCO3)CC1 | -17.9 | 3918 | 14.6 | -2.6 | 4.1
C/C=C1\NC(=O)[C@H](C)NC(=O)[C@@H](NC(=O)[C@H](Cc2ccc(O)cc2)NC(=O)[C@@H](NC(=O)/C(C)=C/C)C(C)C)[C@@H](C)OC(=O)[C@H](CC(C)C)NC(=O)[C@@H](CCC(=O)O)NC1=O | -5.1 | 4168 | 0.1 | 1.8 | .
CC(C(=O)N=c1sc2ccccc2n1C)N1C(=O)C2CC=CCC2C1=O (stereo not drawn) | 2.8 | 21549* | -0.9 | 3.3 | 5.3
CC(C)COC(=O)N1CCCCC1c1cc(C(=O)N2CCOCC2)no1 (stereo not drawn) | 9.6 | 3474 | -1.6 | 0.7 | .
Cc1nn(C)c(=O)n1-c1ccc(Oc2ccccc2)cc1 | 3.5 | 21312* | -2.1 | 3.2 | 0.1
CCCn1c(N)c(C(=O)COC(=O)CNC(=O)c2ccccc2OCC)c(=O)[nH]c1=O | -4.6 | 5486 | -2.4 | -0.6 | -7.5
COc1ccc(C(CNC(=O)c2cccc(S(=O)(=O)N3CCCC3)c2)N2CCCC2)cc1 (stereo not drawn) | 14.4 | 26904* | -3.6 | -22.9 | 0.7
CC(=O)C1=C(O)C(=O)N(CCN(C)C)C1c1ccc(Cl)cc1 (stereo not drawn) | -4.5 | 20540* | -2.4 | -2.7 | 3.8
CC1=C(C(=O)N2CCCCCC2)CC(CC(=O)NCCCN(C)C)C(=O)N1Cc1ccccc1 (stereo not drawn) | -2.2 | 6208 | -1.5 | 0.2 | .
N#CC1=C(N)Oc2cc(O)ccc2C1c1ccccc1 (stereo not drawn) | 0.3 | 21140* | -0.3 | 1.4 | 4.1
CC(C)c1ccc(NC(=O)COC(=O)Cn2cnc3c2c(=O)n(C)c(=O)n3C)cc1 | 2.8 | 3543 | -0.6 | 0.0 | -4.4
Cc1cccc(N2CCN(S(=O)(=O)c3ccc4c(c3)n(C)c(=O)c(=O)n4C)CC2C)c1 (stereo not drawn) | 7.9 | 19587* | -3.8 | ? | -15.4
Cn1c(=O)c(=O)n(C)c2cc([N+](=O)[O-])c(N3CCOCC3)cc21 | 20.1 | 3491 | 2.7 | 2.1 | 5.0
Cc1cc(C)cc(CSCC(=O)N/N=C/c2ccc(OCC(=O)NCc3ccco3)cc2)c1 | 2.9 | 21576* | -3.8 | 3.3 | -19.9
O=C(NCCOc1ccccc1F)c1cc(F)c(F)cc1Cl | -1.2 | 2410 | -0.3 | -0.3 | 7.2
COCCCNc1nc2ccccc2nc1NS(=O)(=O)c1cccc(C)c1 | 2.1 | 2966 | -6.8 | 1.5 | 4.5
CCOC(=O)N1CCN(C(=O)Nc2cccc(Cl)c2)CC1 | 4.0 | 19827* | -1.9 | 3.8 | 2.8
COc1ccc(N2CCN(CCCn3cnc4c(OC)ncnc43)CC2)cc1 | -1.9 | 3902 | 1.1 | -0.5 | 4.9
FC(F)(F)c1cnc(/C=C/Nc2ccccc2Cl)c(Cl)c1 | 1.9 | 22771* | -1.4 | 1.8 | -2.1
C#CCOc1ccc(CNC[C@H]2O[C@@H](n3ccc(=O)[nH]c3=O)[C@H](O)[C@@H]2O)cc1 | -5.7 | 5936 | -5.6 | -0.6 | .
COc1ccc(CNS(=O)(=O)c2ccc3oc(C(=O)O)c(C)c3c2)cc1 | -1.7 | 7977 | -2.5 | -0.1 | 3.4
COn1c(SCc2ccc(Cl)cc2)nc2ccccc2c1=O | -5.0 | 22710* | -11.5 | ? | -11.4
O=C(c1cccs1)N(CC1CCCO1)c1nc(-c2ccccc2)cs1 (stereo not drawn) | -2.5 | 23325* | -0.2 | -0.6 | 1.5
CCOc1ccc2nc(NC(=O)C3(C)CC3(Br)Br)sc2c1 (stereo not drawn) | ? | 3937 | 36.1* | -1.7 | 4.7
CC(=O)Nc1ccc(NC2=Nc3ccccc3N3C2=Nc2c(c(C)nn2-c2ccccc2)C3c2ccccc2)cc1 (stereo not drawn) | 32.4 | 3420 | 68.2* | 147.0* | -1.3
CCN(CC)S(=O)(=O)c1ccc(NC(=O)c2ccccc2N(C)S(C)(=O)=O)cc1 | 2.8 | 21922* | -6.8 | ? | -7.9
CCOC(=O)c1c(S(=O)(=O)NCC(=O)Nc2ccc(F)cc2)c(C)n(C)c1C | 3.7 | 4209 | -0.4 | 1.5 | 4.4
Cc1ccc(S(=O)(=O)NCC(=O)OCC(=O)N2CC(=O)Nc3ccccc32)cc1 | 1.4 | 3544 | -9.3 | 0.1 | 1.5
